According to the supplement of paper PMC10849652:
Of roughly 8,800 targets only a part is listed; those with a hit were picked by preference. About 0.5% of all pairs of compound and target were hits. A number with no mark means an inactive call.

Columns and labels:
Test in all cases: log2 fold change, soluble protein after heating vs DMSO (PISA); higher = thermal stabilisation; K562 lysate, 10 uM; active = over 0.2 and 3.5 SD of the protein, either way, in both replicates (recomputed)
[1] = compound: NCC(=O)Nc1ccc(-n2nc(C(F)(F)F)cc2-c2ccc3c(ccc4ccccc43)c2)cc1
Procedure, shortened: (§1)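 Following dounce homogenisation of K562 pellets in PBS pH 7.4 with 1 mM MgCl2, crude extract at 1 mg/mL protein was incubated for 30 min with 10 μM compound. Aliquots were then heated for 3 min over 48°C-58°C and pooled, NP-40 was added to 0.5% at 4°C, and soluble protein was recovered as the supernatant at 21,000xg for 90 min. Channel-sum-equalised TMTpro 16plex LC-MS/MS quantified this protein. Each value, from duplicates, is a log-two fold change in thermal stability relative to solvent controls.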

vorinostat = compound: O=C(CCCCCCC(=O)Nc1ccccc1)NO [vorinostat]
Procedure, shortened: as §1

silmitasertib = compound: O=C(O)c1ccc2c(c1)nc(Nc1cccc(Cl)c1)c1ccncc12 [silmitasertib]
Procedure, shortened: as §1

[2] = compound: O=C1NC(=O)C(c2cnc3ccccn23)=C1c1cn2c3c(cc(F)cc13)CN(C(=O)N1CCCCC1)CC2
Procedure, shortened: as §1

entospletinib = compound: c1cn2cc(-c3ccc4cn[nH]c4c3)nc(Nc3ccc(N4CCOCC4)cc3)c2n1 [entospletinib]
Procedure, shortened: as §1

Chain of UniProt O00408 (O00408 whole entry, looked up): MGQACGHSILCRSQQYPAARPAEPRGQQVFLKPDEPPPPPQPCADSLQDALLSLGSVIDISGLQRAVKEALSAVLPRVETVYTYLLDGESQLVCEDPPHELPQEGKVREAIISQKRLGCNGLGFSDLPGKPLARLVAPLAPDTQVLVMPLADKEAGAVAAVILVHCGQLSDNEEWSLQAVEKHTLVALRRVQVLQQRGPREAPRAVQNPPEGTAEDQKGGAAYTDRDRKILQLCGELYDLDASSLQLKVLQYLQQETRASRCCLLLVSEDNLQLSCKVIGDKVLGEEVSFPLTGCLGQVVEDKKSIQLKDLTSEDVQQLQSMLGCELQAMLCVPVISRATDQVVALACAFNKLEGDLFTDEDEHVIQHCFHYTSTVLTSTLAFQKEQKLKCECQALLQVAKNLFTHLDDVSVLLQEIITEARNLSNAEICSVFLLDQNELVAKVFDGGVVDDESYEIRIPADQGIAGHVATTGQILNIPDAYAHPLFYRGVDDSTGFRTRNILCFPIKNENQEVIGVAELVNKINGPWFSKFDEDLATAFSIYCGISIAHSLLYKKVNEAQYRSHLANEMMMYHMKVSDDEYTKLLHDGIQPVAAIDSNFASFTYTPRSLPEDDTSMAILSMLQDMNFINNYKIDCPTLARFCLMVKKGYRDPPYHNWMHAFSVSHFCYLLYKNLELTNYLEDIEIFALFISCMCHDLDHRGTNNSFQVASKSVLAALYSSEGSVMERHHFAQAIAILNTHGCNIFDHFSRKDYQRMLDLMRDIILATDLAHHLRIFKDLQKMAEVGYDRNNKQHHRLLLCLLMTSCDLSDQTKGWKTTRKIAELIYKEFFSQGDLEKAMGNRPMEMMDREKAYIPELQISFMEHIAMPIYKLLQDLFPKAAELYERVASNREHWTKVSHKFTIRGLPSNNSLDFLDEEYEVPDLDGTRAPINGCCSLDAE
Chain of UniProt P49643 (P49643 whole entry, looked up): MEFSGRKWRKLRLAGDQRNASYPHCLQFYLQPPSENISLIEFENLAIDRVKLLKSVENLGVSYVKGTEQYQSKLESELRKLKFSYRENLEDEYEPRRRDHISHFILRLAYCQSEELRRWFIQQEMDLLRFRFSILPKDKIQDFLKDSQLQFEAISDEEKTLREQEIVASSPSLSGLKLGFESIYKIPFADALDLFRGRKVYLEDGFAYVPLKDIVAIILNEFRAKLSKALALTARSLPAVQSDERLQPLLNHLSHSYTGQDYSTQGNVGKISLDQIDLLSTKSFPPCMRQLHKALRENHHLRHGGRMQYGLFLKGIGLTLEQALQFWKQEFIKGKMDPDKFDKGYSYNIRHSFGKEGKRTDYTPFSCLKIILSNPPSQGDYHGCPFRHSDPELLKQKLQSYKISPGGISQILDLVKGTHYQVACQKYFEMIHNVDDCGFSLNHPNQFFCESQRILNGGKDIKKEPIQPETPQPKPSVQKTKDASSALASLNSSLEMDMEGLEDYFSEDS
Chain of UniProt Q9Y6I8 (Q9Y6I8 whole entry, looked up): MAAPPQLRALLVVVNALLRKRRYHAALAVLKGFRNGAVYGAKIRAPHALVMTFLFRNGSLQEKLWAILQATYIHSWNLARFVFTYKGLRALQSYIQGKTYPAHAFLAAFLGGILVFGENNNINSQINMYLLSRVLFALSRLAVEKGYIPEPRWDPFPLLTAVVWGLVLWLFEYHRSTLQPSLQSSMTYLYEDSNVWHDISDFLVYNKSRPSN
Chain of UniProt Q9BZL6 (Q9BZL6 whole entry, looked up): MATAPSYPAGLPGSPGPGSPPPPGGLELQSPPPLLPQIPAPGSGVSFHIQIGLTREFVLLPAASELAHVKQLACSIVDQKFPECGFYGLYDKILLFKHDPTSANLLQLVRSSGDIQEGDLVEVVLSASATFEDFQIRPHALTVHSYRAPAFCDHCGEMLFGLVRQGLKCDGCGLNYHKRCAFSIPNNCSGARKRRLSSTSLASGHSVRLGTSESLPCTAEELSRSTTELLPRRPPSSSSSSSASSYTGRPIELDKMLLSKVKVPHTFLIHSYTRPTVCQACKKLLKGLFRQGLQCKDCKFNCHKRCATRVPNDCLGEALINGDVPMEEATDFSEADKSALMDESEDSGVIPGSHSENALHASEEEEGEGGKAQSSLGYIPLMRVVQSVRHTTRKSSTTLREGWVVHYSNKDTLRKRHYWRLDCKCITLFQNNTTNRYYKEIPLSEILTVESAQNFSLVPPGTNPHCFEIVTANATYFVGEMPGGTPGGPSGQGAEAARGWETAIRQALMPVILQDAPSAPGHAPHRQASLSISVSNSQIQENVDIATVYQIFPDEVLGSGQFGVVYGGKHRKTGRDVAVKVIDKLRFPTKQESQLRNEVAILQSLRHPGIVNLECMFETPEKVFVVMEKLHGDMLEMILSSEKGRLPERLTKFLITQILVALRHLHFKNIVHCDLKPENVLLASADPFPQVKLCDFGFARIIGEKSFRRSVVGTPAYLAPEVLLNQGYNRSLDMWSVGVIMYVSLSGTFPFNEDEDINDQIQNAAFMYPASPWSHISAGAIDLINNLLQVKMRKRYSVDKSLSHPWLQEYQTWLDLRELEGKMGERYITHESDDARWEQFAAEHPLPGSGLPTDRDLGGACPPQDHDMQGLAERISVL
Chain of UniProt P0CAP2 (P0CAP2 whole entry, looked up): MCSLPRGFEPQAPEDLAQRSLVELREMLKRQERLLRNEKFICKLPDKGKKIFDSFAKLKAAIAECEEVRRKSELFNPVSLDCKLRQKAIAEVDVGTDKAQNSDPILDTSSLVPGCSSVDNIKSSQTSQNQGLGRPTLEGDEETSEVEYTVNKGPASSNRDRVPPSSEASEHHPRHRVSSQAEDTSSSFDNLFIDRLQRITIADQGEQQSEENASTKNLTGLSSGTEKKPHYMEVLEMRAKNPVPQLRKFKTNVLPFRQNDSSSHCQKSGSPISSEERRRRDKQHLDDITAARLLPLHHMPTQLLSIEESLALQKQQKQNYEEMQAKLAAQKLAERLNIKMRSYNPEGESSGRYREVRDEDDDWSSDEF
Chain of UniProt Q9UHX1 (Q9UHX1 whole entry, looked up): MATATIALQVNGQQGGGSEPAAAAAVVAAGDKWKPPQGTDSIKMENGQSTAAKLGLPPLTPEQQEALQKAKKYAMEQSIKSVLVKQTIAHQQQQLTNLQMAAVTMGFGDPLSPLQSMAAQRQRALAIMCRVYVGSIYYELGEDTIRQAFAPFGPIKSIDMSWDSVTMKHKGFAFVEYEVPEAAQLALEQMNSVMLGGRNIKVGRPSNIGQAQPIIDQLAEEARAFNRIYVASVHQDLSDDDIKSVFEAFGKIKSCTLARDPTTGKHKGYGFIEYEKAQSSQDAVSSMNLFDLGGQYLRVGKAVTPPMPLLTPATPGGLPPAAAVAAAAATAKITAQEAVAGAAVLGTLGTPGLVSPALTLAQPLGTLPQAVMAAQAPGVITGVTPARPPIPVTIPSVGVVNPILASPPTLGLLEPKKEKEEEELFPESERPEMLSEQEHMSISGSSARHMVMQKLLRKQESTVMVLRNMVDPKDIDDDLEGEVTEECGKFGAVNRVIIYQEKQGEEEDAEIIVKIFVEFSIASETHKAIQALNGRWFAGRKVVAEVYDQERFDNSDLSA
Chain of UniProt Q8N8N7 (Q8N8N7 whole entry, looked up): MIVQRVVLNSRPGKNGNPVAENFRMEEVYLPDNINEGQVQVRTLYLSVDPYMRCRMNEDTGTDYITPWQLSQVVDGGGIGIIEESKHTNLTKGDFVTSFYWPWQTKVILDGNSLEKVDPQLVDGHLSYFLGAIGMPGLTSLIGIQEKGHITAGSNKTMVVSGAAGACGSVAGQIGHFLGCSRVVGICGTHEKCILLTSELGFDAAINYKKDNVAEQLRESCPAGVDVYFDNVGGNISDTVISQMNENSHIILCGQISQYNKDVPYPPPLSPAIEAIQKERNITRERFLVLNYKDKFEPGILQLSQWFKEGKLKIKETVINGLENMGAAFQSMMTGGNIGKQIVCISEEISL
Chain of UniProt Q9NY27 (Q9NY27 whole entry, looked up): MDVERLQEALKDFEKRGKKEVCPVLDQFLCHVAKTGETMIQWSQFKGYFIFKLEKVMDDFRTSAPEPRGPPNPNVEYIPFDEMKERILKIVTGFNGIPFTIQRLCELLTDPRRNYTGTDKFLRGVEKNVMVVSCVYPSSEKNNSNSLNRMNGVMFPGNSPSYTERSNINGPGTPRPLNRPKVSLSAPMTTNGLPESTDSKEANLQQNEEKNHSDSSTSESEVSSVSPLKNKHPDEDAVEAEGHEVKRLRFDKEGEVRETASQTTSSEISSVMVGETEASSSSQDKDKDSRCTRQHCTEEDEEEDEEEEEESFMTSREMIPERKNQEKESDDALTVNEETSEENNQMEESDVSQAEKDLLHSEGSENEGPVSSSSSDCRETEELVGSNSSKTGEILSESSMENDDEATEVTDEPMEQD
Chain of UniProt Q9BZE2 (Q9BZE2 whole entry, looked up): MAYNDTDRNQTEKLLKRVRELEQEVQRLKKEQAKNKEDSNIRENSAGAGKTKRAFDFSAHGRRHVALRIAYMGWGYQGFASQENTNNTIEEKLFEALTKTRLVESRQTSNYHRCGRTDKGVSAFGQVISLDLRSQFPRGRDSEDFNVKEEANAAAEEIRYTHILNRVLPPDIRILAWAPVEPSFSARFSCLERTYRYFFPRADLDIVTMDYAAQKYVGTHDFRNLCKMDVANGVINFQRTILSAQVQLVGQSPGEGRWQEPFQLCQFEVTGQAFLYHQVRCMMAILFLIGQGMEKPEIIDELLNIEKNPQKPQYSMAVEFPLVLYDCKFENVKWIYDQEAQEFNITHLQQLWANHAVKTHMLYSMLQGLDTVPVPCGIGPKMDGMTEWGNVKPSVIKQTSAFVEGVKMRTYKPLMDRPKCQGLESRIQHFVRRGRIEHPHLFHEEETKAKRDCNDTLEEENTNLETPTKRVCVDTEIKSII
Chain of UniProt Q96S99 (Q96S99 whole entry, looked up): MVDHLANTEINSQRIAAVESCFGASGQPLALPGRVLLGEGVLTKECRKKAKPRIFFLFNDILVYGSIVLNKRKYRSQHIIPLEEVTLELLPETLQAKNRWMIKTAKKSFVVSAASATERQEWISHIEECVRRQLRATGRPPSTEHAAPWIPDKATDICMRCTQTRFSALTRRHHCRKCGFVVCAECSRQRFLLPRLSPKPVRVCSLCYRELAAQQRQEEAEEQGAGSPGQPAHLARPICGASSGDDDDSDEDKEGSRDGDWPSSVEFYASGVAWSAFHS

Row | Target | log2 fold change [1] | log2 fold change (vorinostat) | log2 fold change (silmitasertib) | log2 fold change [2] | log2 fold change (entospletinib)
1 | PTPN23 (UniProt Q9H3S7) | -0.011 | -0.266 (active) | -0.007 | 0 | 0.009
2 | PKP3 isoform 2 (UniProt Q9Y446) | -0.021 | -0.286 (active) | -0.043 | -0.063 | 0.002
3 | PRKAB2 (UniProt O43741) | -0.006 | -0.009 | 0.111 | 0.096 | 0.013
4 | PI4KB (UniProt Q9UBF8) | -0.085 | -0.132 | 0.151 | -0.044 | 0.184
5 | PICALM (UniProt H0YEH1) | -0.048 | 0.037 | -0.045 | -0.075 | -0.237
6 | PRKD2 isoform 3 (UniProt Q9BZL6) | -0.043 | -0.326 (active) | 0.051 | 0.088 | 0.052
7 | PCBP2 isoform 3 (UniProt Q15366) | -0.071 | -0.252 (active) | 0.042 | -0.035 | 0.01
8 | PRC1 (UniProt O43663) | 0.012 | -0.387 (active) | 0.046 | -0.02 | 0.023
9 | PUS3 (UniProt Q9BZE2) | 0.051 | -0.527 (active) | 0.11 | 0.017 | -0.041
10 | PIGO (UniProt Q8TEQ8) | -0.156 | 0.15 | 0.18 | 0.121 | -0.015
11 | PUF60 isoform 2 (UniProt Q9UHX1) | -0.061 | 0.23 | 0.075 | 0.026 | 0.027
12 | POLR2M (UniProt P0CAP2) | 0.034 | 0 | -0.029 | -0.027 | 0.076
13 | PDE2A (UniProt O00408) | 0.195 | 0.117 | 0.022 | 0.071 | 0.01
14 | PRPF6 (UniProt O94906) | 0.002 | -0.262 (active) | 0.047 | 0.004 | 0.026
15 | PES1 (UniProt O00541) | 0.03 | -0.193 | 0.037 | 0.014 | -0.015
16 | PGRMC1 (UniProt O00264) | -0.018 | 0.113 | 0.017 | 0.014 | -0.02
17 | PDE4DIP (UniProt E9PS60) | 0.002 | -0.157 | 0.082 | 0.039 | 0.103
18 | PPIL3 (UniProt Q9H2H8) | 0.084 | -0.155 | -0.022 | 0.029 | -0.016
19 | PWP1 (UniProt Q13610) | -0.082 | 0.139 | -0.033 | 0.022 | -0.003
20 | PIK3R1 (UniProt P27986) | -0.035 | -0.206 | 0.213 | 0.022 | 0.03
21 | PRAME (UniProt P78395) | 0.025 | -0.283 (active) | 0.043 | 0.004 | 0.048
22 | PHGDH (UniProt O43175) | 0.023 | -0.939 (active) | 0.031 | 0.028 | 0.016
23 | PFAS (UniProt O15067) | 0.029 | -0.272 (active) | 0.022 | 0.031 | 0.016
24 | PPP2CA (UniProt P67775) | -0.079 | 0.076 | -0.021 | -0.004 | 0
25 | PIP4K2A (UniProt P48426) | 0.027 | 0.024 | 0.225 | 0.007 | -0.029
26 | PRPF38A (UniProt Q8NAV1) | -0.059 | -0.278 | 0.03 | 0.03 | 0.055
27 | PTP4A1 (UniProt Q93096) | 0.019 | -0.292 (active) | -0.003 | 0.014 | -0.009

Row | Target | log2 fold change [1] | log2 fold change (vorinostat) | log2 fold change (silmitasertib) | log2 fold change [2] | log2 fold change (entospletinib)
28 | PRKCA (UniProt P17252) | -0.045 | -0.14 | 0.044 | 0.087 | 0.018
29 | PRIM2 (UniProt P49643) | -0.008 | -0.296 (active) | 0.09 | 0 | 0.003
30 | PTK2 (UniProt Q05397) | -0.017 | -0.137 | 0 | -0.056 | 0.175
31 | PRKCSH (UniProt K7ELL7) | 0.132 | 0.109 | 0.016 | 0.016 | -0.097
32 | PPP4R2 (UniProt Q9NY27) | -0.007 | -0.053 | -0.016 | 0.023 | -0.001
33 | PFKFB3 isoform 4 (UniProt Q16875) | 0.025 | -0.34 (active) | 0.108 | 0.017 | -0.006
34 | PDXDC1 (UniProt Q6P996) | -0.041 | -0.233 (active) | 0.038 | 0.018 | -0.019
35 | PLEKHF1 (UniProt Q96S99) | -0.019 | -0.272 (active) | 0.07 | -0.014 | 0.014
36 | PITRM1 isoform 2 (UniProt Q5JRX3) | 0.003 | 0.111 | 0.006 | -0.011 | 0.002
37 | PLEKHA5 isoform 6 (UniProt Q9HAU0) | -0.029 | -0.305 (active) | -0.003 | -0.016 | 0.022
38 | POLR3E (UniProt Q9NVU0) | -0.017 | -0.263 (active) | -0.023 | 0.027 | -0.004
39 | POMP (UniProt Q9Y244) | -0.016 | -0.028 | 0.05 | 0.014 | -0.12
40 | PIKFYVE (UniProt Q9Y2I7) | 0.031 | -0.476 (active) | 0.03 | -0.026 | -0.014
41 | PPFIA2 (UniProt O75334) | 0.05 | -0.053 | -0.074 | 0.069 | -0.036
42 | PTK2B (UniProt Q14289) | 0.016 | -0.339 (active) | 0.021 | -0.088 | -0.002
43 | PUM1 isoform 3 (UniProt Q14671) | 0.027 | -0.192 | 0 | -0.004 | -0.009
44 | POLR2B (UniProt P30876) | 0.03 | -0.344 (active) | 0.034 | 0.024 | -0.008
45 | PUF60 (UniProt Q9UHX1) | -0.007 | 0.15 | -0.029 | 0.002 | 0.002
46 | PREP (UniProt P48147) | 0.006 | -0.153 | 0.008 | -0.01 | 0.014
47 | PRKD3 (UniProt O94806) | -0.116 | -0.182 | 0.224 | 0.076 | 0.013
48 | PTGR2 (UniProt Q8N8N7) | -0.083 | 0.656 (active) | -0.002 | 0.11 | -0.005
49 | PHKG1 isoform 2 (UniProt Q16816) | 0.053 | -0.342 | 0.259 | -0.123 | -0.002
50 | PHKA1 (UniProt P46020) | 0.002 | -0.223 (active) | 0.184 | -0.001 | -0.01
51 | PHLDB1 (UniProt Q86UU1) | 0.022 | -0.357 (active) | 0.012 | 0.128 | 0.008
52 | PI4K2A (UniProt Q9BTU6) | -0.006 | -0.005 | 0.074 | -0.009 | 0.001
53 | PXMP4 (UniProt Q9Y6I8) | 0.038 | 0.295 | 0.134 | 0.021 | -0.004
